Compound activity: PubChem, National Center for Advancing Translational Sciences (NCATS)
NPC1 promoter act: NPC1 promoter activation; Huh7 NPC1 promoter luciferase reporter, 24 h; Potency, µM (highest dose often 9.22 µM), most hits filed as activators; actives 2.4% (n = 320,000); AID 485313; note: nearly all actives have a fitted effect of over 60% in size
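Compounds in DMSO were transferred onto Huh7 NPC1-luciferase reporter cells pre-incubated 2 h; after 24 h at 37 °C, Amplite reagent was dispensed and luminescence recorded 10 min later.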
SMN2 splice up: increases expression of the SMN2 splice variant; HEK293 SMN2-luciferase splicing reporter, luminescence, 30-36 h; Potency, µM (doses to about 46.1 µM), actives largely listed as activators; actives 2.8% (n = 210,000); note: nearly all actives have a fitted effect of over 55% in size
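qHTS luciferase splicing reporter: luminescence rises when SMN2 exon 7 is included in transfected HEK293 cells. Compound exposure lasted 30-36 h at 37C, with 4.5 mM final sodium butyrate as control, followed by a ONE-Glo read.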
FLuc modulator: firefly luciferase modulation, counter-screen for miR-21 project. P08659. purified FLuc, Km substrates, luminescence inhibition. Potency, µM (series often up to 57.5 µM), actives largely listed as inhibitors. actives 6.9% (n = 360,000). AID 588342; note: nearly all actives have a fitted effect of over 55% in size
Target sequence (P08659 whole entry, looked up): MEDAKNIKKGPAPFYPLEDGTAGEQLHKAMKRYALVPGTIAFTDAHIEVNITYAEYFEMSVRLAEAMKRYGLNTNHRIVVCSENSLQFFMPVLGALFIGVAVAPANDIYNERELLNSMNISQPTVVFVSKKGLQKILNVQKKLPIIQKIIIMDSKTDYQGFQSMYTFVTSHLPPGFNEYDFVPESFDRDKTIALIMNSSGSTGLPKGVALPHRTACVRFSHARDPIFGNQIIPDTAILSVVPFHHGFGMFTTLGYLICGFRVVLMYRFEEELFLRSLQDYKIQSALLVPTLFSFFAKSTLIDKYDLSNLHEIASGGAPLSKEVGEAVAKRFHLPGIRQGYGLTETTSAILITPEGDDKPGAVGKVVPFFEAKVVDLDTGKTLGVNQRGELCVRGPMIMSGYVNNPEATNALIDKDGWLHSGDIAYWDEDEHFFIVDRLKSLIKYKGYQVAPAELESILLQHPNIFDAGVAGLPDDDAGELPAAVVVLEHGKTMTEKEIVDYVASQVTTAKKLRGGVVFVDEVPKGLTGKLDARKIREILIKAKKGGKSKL
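Purified P. pyralis luciferase (10nM final) with 10uM D-luciferin and 10uM ATP (Km levels) in 50mM Tris acetate pH 7.5, 10mM Mg acetate, 0.01% Tween-20, 0.05% BSA; qHTS 6-point titration, ~60 µM downward; luminescence read.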
ELG1 genotoxic: genotoxicity induction in ELG1-luciferase HEK293T cells | HEK293T ELG1-luciferase reporter, luminescence, 16 h | Potency, µM (titrated, usually from 46 µM), actives largely listed as activators | actives 1.3% (n = 330,000); note: nearly all actives have a fitted effect of over 60% in size
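HEK293T cells expressing luciferase-tagged ELG1 were treated with compound or DMSO for 16 hr at 37°C. Luciferase activity was then read after 30 min with ONE-Glo at room temperature; rising signal flags genetic stress.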
Rab9 prom act: activators of Rab9 promoter; Huh7 Rab9 promoter-luciferase reporter, luminescence, 24 h; Potency, µM (titrated, usually from 9.22 µM), actives largely listed as activators; actives 2.8% (n = 320,000); AID 485297; note: nearly all actives have a fitted effect of over 60% in size
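Promoter activation is measured as luciferase luminescence in Huh7 cells stably transfected with a Rab9 promoter–luciferase construct, following 24 h compound exposure at 37 °C and 10 min reagent incubation at ambient temperature.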
p53 reactivator: mutant p53 re-activation in reporter cells | H1299 p53-A138V BP100-luciferase reporter, luminescence, 24 h | Potency, µM (series often up to 92.2 µM), usual class: activators | actives 0.063% (n = 320,000); note: nearly all actives have a fitted effect of over 45% in size
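H1299 (p53-null), stable ts p53-A138V + BP100-Luc; 1000 cells/well, Opti-MEM/10% FBS; cpd 4 pt, 1:5; 24 h, 37 deg C, 5% CO2; detection reagent 10 min RT; luminescence.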
Hits are given with their value; - = inactive; ? = inconclusive; . = no result shown; [ ] = dose if it differs, or a comment. The list is not random: actives were taken first. Their share in the collection is about 7.4%. Calls come from the whole dose curve; as a rule, active = well fitted curve in the direction sought with a large enough effect; inconclusive = small, poorly fitted or top-dose-only effect, or another doubt; inactive = no such curve, though single readings can be large; an effect the other way counts as inactive or inconclusive.

SMILES | NPC1 promoter act | SMN2 splice up | FLuc modulator | ELG1 genotoxic | Rab9 prom act | p53 reactivator
COc1cc(NC(=O)CN2C(=O)C(c3ccc(C)cc3)=NC23CCCCCC3)cc(OC)c1 | . | - | - | . | . | .
C=CCOC(=O)N[C@H](c1ccco1)C(C(C)=O)C(C)=O | . | - | . | . | . | .
O=C(CCSc1ccccc1)N1CCCC1 | 2.5µM | 11µM | 17µM | ? | 2.8µM | -
CC(Oc1ccccc1F)C(=O)NC1CCS(=O)(=O)C1 (centres undefined) | - | . | - | - | - | -
Cc1ccc(C(=O)c2ccccc2C(=O)OCC(=O)NCCc2ccc(Cl)cc2Cl)cc1 | - | - | - | - | - | -
CC1CCCCN1C(=O)COC(=O)c1n[nH]c2ccccc12 (centres undefined) | - | - | 15.1µM | 18.4µM | ? | ?
Cc1cccc(NC(=O)c2c(C)cc(C)nc2SCC(=O)c2ccccc2)c1 | . | . | - | . | . | .
COC(=O)c1ccc(NC(=O)c2ccc3nc(C)sc3c2)cc1 | 0.79µM | . | - | ? | 0.71µM | .
COc1ccccc1C(=O)NC(=O)COC(=O)Cc1ccccc1[N+](=O)[O-] | - | . | - | - | - | -
O=C(N/N=C/c1cccc([N+](=O)[O-])c1)c1ccc2c(c1)OCCO2 | 3.5µM | 22µM | 1.3µM | ? | 2.2µM | -
Cc1ccc(S(=O)(=O)CCC(=O)OCc2nnc(-c3ccccc3)o2)cc1 | . | . | . | - | . | -
COc1cc(/C=N/NC(=O)CSc2ccccn2)ccc1OC(C)C | - | . | 4.3µM | ? | ? | -
Cc1ccc(-c2cc(C(=O)N/N=C/c3c[nH]c4ccccc34)n[nH]2)o1 | - | - | 11µM | - | - | ?
CCOC(=O)CN1C(=O)C(O)(CC(=O)c2cc(OC)ccc2OC)c2ccccc21 (centres undefined) | . | - | - | . | . | .
CCOC(=O)CCCN | . | -[9.22 µM] | . | . | . | .
COc1ccc2c(c1OC)C(=O)N(c1ccccn1)C2 | 3.2µM | 11µM | 11µM | 9.2µM | 2.2µM | ?
Cc1cc(/C=C2\SC(=S)NC2=O)c(C)n1C1CC1 | ? | - | 6.7µM | - | ? | -
Cc1ccc(NC(=O)CSc2nnc(-c3cc4occc4n3C)n2-c2ccccc2C)c(Cl)c1 | . | . | - | . | . | .
Nc1[nH]nc2c1NN(c1ccc(Cl)cc1Cl)N2 | ? | ? | 12µM | ? | - | -
O=C(N/N=C/c1c[nH]c2ccccc12)c1ccccc1 | ? | . | 13.5µM | ? | ? | .
Cc1ccc(OCC(=O)N/N=C\c2cccn2C)c([N+](=O)[O-])c1 | - | . | 10.7µM | - | - | -
N/C(=N\OC(=O)Cc1ccccc1)c1cccnc1 | - | - | - | - | - | -
CCOC(=O)N/N=C/c1ccc(Oc2ccccc2)cc1 | ? | ? | 19µM | - | ? | -
COc1ccc(OC(=O)COc2cccc(C)c2)cc1 | - | . | 15.1µM | - | - | -
O=C(NNC(=O)c1ccc(NC(=O)c2ccccc2)cc1)c1ccccc1 | - | - | - | - | - | -
SMILES | NPC1 promoter act | SMN2 splice up | FLuc modulator | ELG1 genotoxic | Rab9 prom act | p53 reactivator
CCOc1ccc(C2NC(=O)C(C#N)=C(S)N2c2ccc(C)cc2)cc1OC (centres undefined) | - | - | 16.9µM | - | - | -
O=C(NCc1ccco1)c1cc(-c2ccc3c(c2)OCO3)on1 | 2.5µM | ? | ? | ? | 4µM | ?
Cc1cccc(CNC(=O)CN2C(=O)C3CCCCN3c3ccc(C(=O)N4CCCC4)cc32)c1 (centres undefined) | . | . | - | . | . | .
COc1ccc(OC)c(NC(=O)CSc2nc(=O)n(CCN(C)C)c3c2CCC3)c1 | . | . | - | . | . | .
CCCc1cc2c(=O)c(-c3ccccn3)coc2cc1OC | 2µM | ? | 4.78µM | ? | 1.58µM | ?
COc1ccc(Nc2oc(/C=C/c3ccc(OC)c(OC)c3)nc2C#N)cc1 | . | - | - | . | . | .
O=C(/C=C/Nc1ccc(F)cc1)c1ccc(Br)cc1 | 2µM | 13µM | 2.1µM | ? | 1.4µM | -
O=C(NCC1CCN(C(=O)c2c(F)c(F)c(F)c(F)c2F)CC1)c1c(F)c(F)c(F)c(F)c1F | - | . | - | - | - | -
COCC(=O)Nc1nnc(-c2cccs2)s1 | - | - | ? | ? | - | ?
O=C(N/N=C/c1ccc(-c2ccccc2)o1)c1ccccc1O | - | . | 5.36µM | - | - | -
Brc1ccccc1OCCCn1cnc2ccccc21 | 3.2µM | ? | 2.4µM | 5.8µM | 4µM | ?
CCOC(=O)c1c(C)[nH]c(C(=O)NNC(=O)c2ccc(Br)cc2)c1C | - | . | ? | - | - | ?
CN(C)c1ccc(CNC(=O)CCC(=O)N2Cc3ccccc3Oc3ncccc32)cc1 | . | . | - | . | . | .
COc1ccc(NC(=O)CN(C)C(=O)CNC(=O)c2ccc3ccccc3c2)cc1 | - | . | 24µM | - | ? | ?
Cc1ccc(NC(=O)c2sc3ccccc3c2Cl)nc1 | 3.5µM | 0.63µM | 0.27µM | ? | 3.5µM | ?
NC(=O)C1CCN(c2nc(-c3ccc(Br)cc3)cs2)CC1 | ? | 4µM | - | 6.5µM | 2.5µM | -
O=C(c1cc(-c2ccc(Cl)cc2Cl)on1)N1CCN(C(=O)c2ccco2)CC1 | - | - | 30µM | - | - | -
c1ccc(-n2cnnc2SCc2nc3ccccc3s2)cc1 | - | - | 17µM | ? | - | ?
CC(=O)OCC(=O)[C@@]1(O)CC[C@@H]2[C@H]3CCC4=CC(=O)CC[C@]4(C)[C@]3(F)[C@@H](O)C[C@@]21C | . | - | . | . | . | .
CCc1ccc2c(c1)C(=O)c1ccccc1C2=O | ? | 16µM | 6µM | ? | ? | ?
COc1ccc(OCc2cc(C(=O)N3CCSCC3)no2)c(Cl)c1 | 2.8µM | . | 11µM | ? | 2.8µM | -
c1ccc2c(CSCc3cccc4ccccc34)cccc2c1 | . | -[9.22 µM] | . | . | . | .
O=C(O)c1ccc(Nc2nc(-c3cccnc3)cs2)cc1 | ? | . | 5.36µM | - | ? | -
COc1ccc(NC(=O)C(NC(=O)/C=C\c2ccc3c(c2)OCO3)c2ccccc2)cc1 (centres undefined) | . | 2µM | - | . | . | .
Cc1cc(C(=O)CN2C(=O)c3ccccc3S2(=O)=O)c(C)n1C(C)C | - | . | . | - | ? | -
O=[N+]([O-])c1cccc(-c2c(-c3ccccc3)ncc3ccc(F)cc23)c1 | - | . | ? | - | - | ?
